# Measurements reported in PubChem BioAssay (NCATS).
# Where “and” joins values, the source holds several entries; their conditions need not be identical. Identical values can stand only once. Inconclusive results are not listed. Where a call stands in place of a potency, no number is given. Calls of active or inactive are those of the source. Unless noted, calls follow the shape of the dose curve; as a rule, active = well fitted curve in the direction sought with a large enough effect; inconclusive = small, poorly fitted or top-dose-only effect, or another doubt; inactive = no such curve, though single readings can be large; an effect the other way counts as inactive or inconclusive.
# Experiments:
# [1] = Confirmatory screen GU Rhodamine qHTS for Zika virus inhibitors qHTS (AID 1347157); also: nearly all actives have a fitted effect of over 70% in size; also: potency is read from the fitted curve at half-maximal effect
# Method in brief: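 Enzyme 25 nM in Tris-HCl pH 8.0 + 0.01% Tween 20; compounds up to 114 microM, 15 min RT dark; + Rhod110 substrate 1.5 microM; read t0 and 15 min; delta fluorescence → % inhibition → 4-parameter Hill fit.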
# [2] = tested on: Zika virus NS2B-NS3 protease (linked); test: 384 well plate NINDS AMC confirmatory qHTS for Zika virus inhibitors (AID 1347163); also: nearly all actives have a fitted effect of over 50% in size; also: potency is read from the fitted curve at half-maximal effect;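 as to activity change, negative = inhibition: linked protease at 5 30 or 60 nM final depending on run; fluorescence of AMC released from Ac-VKTGKR-AMC peptide cleaved by the protease; top concentration of the series differs between compounds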
# Method in brief: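 Enzyme (5, 30 or 60 nM final) first met test compounds for ~15 min. The AMC-tagged peptide Ac-VKTGKR-AMC followed at 30 microM. Fluorescence was then recorded at 25 min and scaled against no-enzyme and no-inhibitor wells.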
# [3] = tested on: Zika virus NS2B-NS3 protease (linked construct); test: 384 well plate NINDS Rhodamine confirmatory qHTS for Zika virus inhibitors (AID 1347164); also: nearly all actives have a fitted effect of over 65% in size; also: potency is read from the fitted curve at half-maximal effect; as to activity change, negative = inhibition: top concentration of the series differs between compounds
# Method in brief: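 Compounds are incubated about 15 minutes with linked protease (5, 30 or 60 nM final). Rhodamine 110-tagged Ac-LKRR substrate (10 microM final) is added and fluorescence measured after 25 minutes.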
# [4] = Tertiary RLuc qRT-PCR qHTS assay for Zika virus inhibitors (AID 1347169); also: top concentration of the series differs between compounds; nearly all actives have a fitted effect of over 55% in size
# Method in brief: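 Orthogonal cell-based infection assay using recombinant ZIKV-RLuc (Cambodian) in Vero cells; compound added prior to virus at MOI 1-2. Incubation lasts 48-72 hrs at 37 degrees C before live-cell Renilla substrate is added and luminescence measured.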
# [5] = Confirmatory screen NINDS Rhodamine qHTS for Zika virus inhibitors (AID 1347161); also: nearly all actives have a fitted effect of over 60% in size; also: potency is read from the fitted curve at half-maximal effect;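 as to activity change, negative = inhibition: purified Zika NS2B-NS3 protease with linked NS2B cofactor domain and Rhodamine110 peptide substrate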
# Method in brief: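 Enzyme (25 nM, linked NS2B-NS3) was preincubated 15 min with compound in 10 mM Tris-HCl pH 8.0, 0.01% Tween 20. Rhodamine110 substrate (1.5 microM) was then added and fluorescence read at start and after 15 min.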
# [6] = target: Glucocorticoid receptor (Homo sapiens) (UniProt P04150); test: GR-EFC Redistribution (AID 451; calls by dose curve; also: potency is read from the fitted curve at half-maximal effect); details: CHO-K1 GR-EFC translocation, beta-gal luminescence, 2 h
# Sequence of Glucocorticoid receptor (Homo sapiens) (P04150 whole entry, looked up, the tested form may be a part): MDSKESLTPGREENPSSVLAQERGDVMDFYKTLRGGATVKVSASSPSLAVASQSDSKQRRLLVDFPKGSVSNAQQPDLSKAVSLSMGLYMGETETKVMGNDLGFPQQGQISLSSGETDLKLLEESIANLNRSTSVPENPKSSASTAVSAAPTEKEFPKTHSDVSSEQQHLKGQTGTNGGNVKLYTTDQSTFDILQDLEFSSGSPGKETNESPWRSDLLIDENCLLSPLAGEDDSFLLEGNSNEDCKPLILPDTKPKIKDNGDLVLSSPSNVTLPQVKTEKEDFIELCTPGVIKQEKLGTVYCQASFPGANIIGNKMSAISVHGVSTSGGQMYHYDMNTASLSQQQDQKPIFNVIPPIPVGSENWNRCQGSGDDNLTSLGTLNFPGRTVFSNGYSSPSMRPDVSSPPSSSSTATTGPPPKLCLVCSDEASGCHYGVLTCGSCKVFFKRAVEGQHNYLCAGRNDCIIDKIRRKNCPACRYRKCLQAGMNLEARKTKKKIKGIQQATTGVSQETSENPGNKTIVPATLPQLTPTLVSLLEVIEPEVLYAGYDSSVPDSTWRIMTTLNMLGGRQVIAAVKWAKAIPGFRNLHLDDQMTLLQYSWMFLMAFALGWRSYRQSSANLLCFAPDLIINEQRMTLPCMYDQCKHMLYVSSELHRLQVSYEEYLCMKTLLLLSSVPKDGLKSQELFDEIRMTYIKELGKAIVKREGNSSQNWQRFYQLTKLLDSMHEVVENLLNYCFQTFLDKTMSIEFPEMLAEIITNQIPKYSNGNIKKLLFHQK
# Method in brief: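 CHO-K1 cells stably expressing nuclear-localized β-gal enzyme acceptor and GR fused C-terminally to the enzyme donor fragment; ligand-driven nuclear translocation restores β-gal by complementation. Compounds titrated up to 46 uM final, 2 h at 37 °C; luminescence read.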
# [7] = qHTS Assay for Lipid Storage Modulators (AID 1519; calls by dose curve); details: Drosophila S3 cells, BODIPY lipid droplet/cell ratio, laser cytometry, cells loaded with oleic acid
# Method in brief: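 Cells seeded at 5,000 per well were treated with compounds over a concentration series and loaded with oleic acid (400 uM, as added). Lipid droplet fluorescence (488 nm excitation, 500-530 nm channel) was read by laser-scanning cytometry and normalized to 20 uM Triacsin C.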
# [8] = target: Ubiquitin carboxyl-terminal hydrolase 1 (Homo sapiens) (UniProt O94782); test: Inhibitors of USP1/UAF1: Pilot qHTS (AID 504865); also: potency is read from the fitted curve at half-maximal effect; nearly all actives have a fitted effect of over 35% in size
# Sequence of Ubiquitin carboxyl-terminal hydrolase 1 (Homo sapiens) (O94782 whole entry, looked up): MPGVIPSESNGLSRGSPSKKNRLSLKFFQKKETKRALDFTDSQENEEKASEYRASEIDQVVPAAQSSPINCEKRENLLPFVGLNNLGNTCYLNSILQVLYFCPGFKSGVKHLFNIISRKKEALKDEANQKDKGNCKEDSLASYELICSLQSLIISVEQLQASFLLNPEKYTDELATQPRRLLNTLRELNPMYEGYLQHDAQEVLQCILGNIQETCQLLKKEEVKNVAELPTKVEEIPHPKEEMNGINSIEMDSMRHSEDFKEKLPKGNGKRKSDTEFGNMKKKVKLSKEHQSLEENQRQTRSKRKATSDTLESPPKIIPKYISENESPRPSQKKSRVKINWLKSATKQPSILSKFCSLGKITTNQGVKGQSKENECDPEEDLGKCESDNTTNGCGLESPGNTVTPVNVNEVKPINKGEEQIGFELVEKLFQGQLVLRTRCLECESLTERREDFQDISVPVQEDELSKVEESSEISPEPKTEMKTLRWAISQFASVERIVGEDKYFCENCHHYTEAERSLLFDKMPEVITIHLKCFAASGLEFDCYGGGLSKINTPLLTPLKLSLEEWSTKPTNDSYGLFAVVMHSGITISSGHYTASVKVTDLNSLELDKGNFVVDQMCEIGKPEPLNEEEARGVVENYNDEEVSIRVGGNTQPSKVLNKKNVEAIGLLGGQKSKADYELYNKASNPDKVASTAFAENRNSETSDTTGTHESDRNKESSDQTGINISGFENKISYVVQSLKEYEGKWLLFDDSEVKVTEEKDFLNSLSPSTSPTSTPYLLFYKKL
# Method in brief: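 Kinetic fluorescence assay: 1nM USP1/UAF1, 15 min compound preincubation, then 150nM Ub-Rho; 480/540 nm.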
# [9] = target: DNA dC->dU-editing enzyme APOBEC-3G (Homo sapiens) (UniProt Q9HC16); test: qHTS for inhibitors of Vif-A3G interactions: Validation (AID 588379)
# Sequence of DNA dC->dU-editing enzyme APOBEC-3G (Homo sapiens) (Q9HC16 whole entry, looked up): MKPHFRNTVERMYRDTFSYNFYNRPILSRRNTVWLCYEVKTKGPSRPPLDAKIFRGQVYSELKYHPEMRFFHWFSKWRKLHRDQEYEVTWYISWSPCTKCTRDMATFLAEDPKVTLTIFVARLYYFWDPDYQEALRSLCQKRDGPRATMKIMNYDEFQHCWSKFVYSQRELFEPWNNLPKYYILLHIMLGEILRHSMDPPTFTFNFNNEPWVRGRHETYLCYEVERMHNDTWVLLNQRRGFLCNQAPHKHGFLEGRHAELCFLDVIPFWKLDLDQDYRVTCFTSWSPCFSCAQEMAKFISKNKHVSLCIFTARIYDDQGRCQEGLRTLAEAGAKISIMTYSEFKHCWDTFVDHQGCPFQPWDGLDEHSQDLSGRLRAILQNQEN
# Method in brief: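 Yellow fluorescence (Ex 488, Em 500-530) of Vif-coexpressing HeLa A3G-eYFP cells, scanned by Acumen cytometer, reports blocked A3G degradation. Cells plated at 700/well overnight at 37 deg C before compound addition, then a further overnight compound incubation at 37 deg C.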
# [10] = ZIKV-mCherry secondary qHTS for Zika virus inhibitors (AID 1347158); also: top concentration of the series differs between compounds
# Method in brief: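 Read-out is percent infection: mCherry-positive Vero cells (nuclear-proximal intensity >450 RFU, 3 SD above negative controls) counted by high-content imaging of Hoechst-stained, PFA-fixed wells after 48-72 h with ZIKV-mCherry at MOI 1 and compound.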
# [11] = Panc-1005 Cancer Cell Toxicity qHTS against the NCATS CANVASS Library (AID 1347349); also: nearly all actives have a fitted effect of over 60% in size
# Method in brief: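 Per well, 1000 cells; exposure 72 h with compound at 11 final concentrations; readout CellTiter-Glo luminescence.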
# [12] = HPAF-II 18hr Apoptosis Induction qHTS against the NCATS CANVASS Library (AID 1347360)
# Method in brief: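 Apoptosis was scored as caspase-3/7 activity in HPAF-II pancreatic cancer cells treated 18 hours with an 11-point concentration series.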
# [13] = target: Luciferin 4-monooxygenase (Photinus pyralis) (UniProt P08659); test: Firefly luciferase counterscreen qHTS: Assay Interference Panel against the NCATS CANVASS Library (AID 1347363)
# Sequence of Luciferin 4-monooxygenase (Photinus pyralis) (P08659 whole entry, looked up): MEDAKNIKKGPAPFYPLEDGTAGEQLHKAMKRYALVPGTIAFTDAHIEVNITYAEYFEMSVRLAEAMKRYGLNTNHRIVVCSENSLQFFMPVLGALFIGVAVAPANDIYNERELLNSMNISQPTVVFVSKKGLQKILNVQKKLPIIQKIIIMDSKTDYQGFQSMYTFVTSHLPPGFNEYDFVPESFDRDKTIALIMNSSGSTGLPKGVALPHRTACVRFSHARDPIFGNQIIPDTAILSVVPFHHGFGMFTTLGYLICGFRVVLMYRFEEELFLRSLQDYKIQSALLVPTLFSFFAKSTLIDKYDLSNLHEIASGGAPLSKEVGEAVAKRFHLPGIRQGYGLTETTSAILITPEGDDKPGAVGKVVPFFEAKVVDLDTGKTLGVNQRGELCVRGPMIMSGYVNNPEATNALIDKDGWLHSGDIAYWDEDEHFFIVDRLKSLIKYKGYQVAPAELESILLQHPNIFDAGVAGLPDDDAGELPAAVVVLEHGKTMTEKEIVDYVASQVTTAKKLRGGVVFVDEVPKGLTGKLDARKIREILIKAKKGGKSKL
# Method in brief: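 Purified P. pyralis luciferase was added to compounds (11-point series) preincubated 15 min at room temperature with substrate containing 0.013 mM D-luciferin and 0.013 mM ATP; luminescence was read after 5 min.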
# [14] = DH5-alpha competent E. coli microbial cell viability qHTS against the NCATS CANVASS Library (AID 1347377); details: outcome: dose series up to 46.1 µM unless noted
# Method in brief: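 Luminescent ATP read-out (BacTiter-Glo, 20 min RT) after overnight 37C culture of DH5-alpha E. coli with compounds; daunomycin control at 0.2 nM–9.2 uM final.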
# [15] = Inflammasome Signaling qHTS Counterscreen: IL-1-beta AlphaLISA counterscreen against the NCATS CANVASS Library (AID 1347381);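 also: cell-free check with purified IL-1β in medium and no THP-1 cells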
# Method in brief: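 Here, no cellular stimulation occurs; compounds in an 11-point series meet 4 pg purified IL-1-beta directly. Bead-based AlphaLISA detection follows (1 h acceptor/antibody, then 30 min donor, dark, room temperature), with excitation at 680 nm.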
# [16] = qHTS for activators of Nrf2/ARE signaling pathway screened against the NCATS CANVASS Library (AID 1347391); also: nearly all actives have a fitted effect of over 60% in size
# Method in brief: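 HepG2 ARE-bla; cpd 11-pt qHTS, 16 h 37C/5% CO2; CCF4 substrate 2 h RT; read ex 405 / em 460 + 530 nm. Viability by CellTiter-Glo luminescence, 30 min RT.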
# [17] = qHTS for Antimalaria activity screened against the NCATS CANVASS Library (AID 1347380);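 also: Plasmodium falciparum strain Dd2 asexual parasites grown in red blood cells; nearly all actives have a fitted effect of over 40% in size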
# Method in brief: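 SYBR Green fluorescence (ex 485, em 535 nm) read after saponin/Triton lysis and 18 h further incubation; Dd2 asexual blood-stage parasites, 72 h compound exposure, 11-pt concentration series, 2.5% hematocrit, 0.3% parasitemia.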
# [18] = HEK293 18hr Apoptosis Induction qHTS against the NCATS CANVASS Library (AID 1347357)
# Method in brief: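 Luminescent caspase-3/7 signal is measured in HEK293 cells exposed for 18 hours to an 11-point concentration series; doxorubicin serves as the plate control.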
smiles,measurement,setting,value
O=C(OCc1cc(=O)n2nc(C3CC3)sc2n1)c1ccc(NC(=O)c2ccccc2Cl)cc1,Potency,[1],50.1 µM (active)
same,Potency,[2],inactive
same,Potency,[3],inactive
same,Potency,[4],inactive
O=C(O)c1nc2cc(Cl)c(Cl)cc2[nH]c1=O,Potency,[1],inactive
same,Potency,[5],inactive
same,Potency,[4],inactive
CCOC(=O)c1ccc(N2C(=O)c3n[nH]c(-c4cccs4)c3C2c2ccc(Cl)cc2Cl)cc1 (stereo not drawn),Potency,[1],31.6 µM (active)
same,Potency,[5],25.1 µM (active)
same,Potency,[3],44.7 µM (active)
CC(Oc1ccccc1)C(=O)Nc1ccc(C(=O)OCc2cc(=O)n3nc(C(C)C)sc3n2)cc1 (stereo not drawn),Potency,[1],inactive
same,Potency,[5],inactive
same,Potency,[4],inactive
O=C(Nc1ccccc1C(=O)OCc1cc(=O)n2c3c(sc2n1)CCCC3)c1ccc(F)cc1,Potency,[1],inactive
same,Potency,[4],inactive
CCOC(=O)c1c(-c2ccccc2)csc1NC(=O)c1cc(-c2ccc(Cl)cc2)on1,Potency,[1],inactive
same,Potency,[5],inactive
same,Potency,[4],inactive
CCCCOC(=O)c1ccc(NC(=O)c2ccc3c(c2)CCN3S(=O)(=O)c2ccccc2)cc1,Potency,[1],inactive
same,Potency,[5],inactive
same,Potency,[4],inactive
CC(C)(C)c1ccc(S(=O)(=O)c2cnc(SCC(=O)Nc3ccc4c(c3)OCCO4)[nH]c2=O)cc1,Potency,[1],7.08 µM (active)
same,Potency,[5],6.31 µM (active)
same,Potency,[2],316 µM (active)
same,Potency,[3],31.6 µM (active)
same,Potency,[4],inactive
CCCCc1nn2c(=O)cc(COC(=O)c3ccc(NC(=O)c4cccs4)cc3)nc2s1,Potency,[1],inactive
same,Potency,[5],inactive
same,Potency,[4],inactive
CCS(=O)(=O)c1cccc(C(=O)Nc2ccc(-c3nc4ccccc4s3)c(O)c2)c1,Potency,[1],25.1 µM (active)
same,Potency,[5],15.8 µM (active)
same,Potency,[2],inactive
same,Potency,[3],14.1 µM (active)
same,Potency,[4],inactive
O=C(Nc1ccc(C(=O)Nc2ccc(C(=O)Nc3ccc(S(=O)(=O)O)c4cc(S(=O)(=O)O)cc(S(=O)(=O)O)c34)cc2)cc1)Nc1ccc(C(=O)Nc2ccc(C(=O)Nc3ccc(S(=O)(=O)O)c4cc(S(=O)(=O)O)cc(S(=O)(=O)O)c34)cc2)cc1,Potency,[6],> 46 µM (inactive)
same,"activity change, negative = inhibition",[7]; at 57.5 µM (top of the series),5.27% (inactive)
same,max response,[7]; measured here: cell count channel max response,-4.46%
same,max response,[7]; measured here: lipid channel max response,0.0462%
same,Potency,[8],39.8 µM (active)
same,Potency,[9],inactive
same,Potency,[1],2 µM (active)
same,Potency,[5],2.24 µM (active) and 1.26 µM (active)
same,Potency,[2],39.8 µM (active)
same,Potency,[3],2.51 µM (active)
same,Potency,[4],inactive
COc1ccc(S(=O)(=O)c2c(Nc3ccc(C)cc3)sc(C(=O)c3ccc4c(c3)OCO4)c2N)cc1,Potency,[1],inactive
same,Potency,[5],inactive
same,Potency,[4],inactive
O=C(CNC(=O)c1ccccc1F)OCc1cc(=O)n2nc(C3CCCCC3)sc2n1,Potency,[1],inactive
same,Potency,[5],inactive
same,Potency,[4],inactive
CCOC(=O)c1ccc(CN(Cc2ccc(F)cc2)S(=O)(=O)c2ccc(F)c(C(=O)Nc3ccccc3C(F)(F)F)c2)cc1,Potency,[1],inactive
same,Potency,[5],inactive
same,Potency,[4],inactive
CCOC(=O)c1ccc(CN(Cc2ccccc2C)S(=O)(=O)c2ccc(F)c(C(=O)Nc3cccc(OC)c3)c2)cc1,Potency,[1],inactive
same,Potency,[5],inactive
O=C(Nc1ccc(C(=O)OCc2cc(=O)n3nc(C4CC4)sc3n2)cc1)c1ccc(F)cc1,Potency,[1],inactive
same,Potency,[4],inactive
CC(=O)Nc1ccc(S(=O)(=O)O)c2cc(S(=O)(=O)O)c(N=Nc3ccc(N=Nc4ccc(S(=O)(=O)O)cc4)c4ccc(S(=O)(=O)O)cc34)c(O)c12,Potency,[1],6.31 µM (active)
same,Potency,[5],2.51 µM (active)
same,Potency,[2],22.4 µM (active)
same,Potency,[3],3.98 µM (active)
same,Potency,[4],inactive
COc1ccc(NS(=O)(=O)c2ccc3c(c2)[C@H]2C=CC[C@H]2[C@@H](c2ccc(C(=O)O)cc2)N3)cc1,Potency,[1],20 µM (active)
same,Potency,[5],3.16 µM (active)
same,Potency,[2],79.4 µM (active)
same,Potency,[3],20 µM (active)
same,Potency,[4],inactive
O=C(Nc1ccccc1C(F)(F)F)c1ccc2oc(=O)c(S(=O)(=O)c3ccc(F)cc3)cc2c1,Potency,[1],inactive
same,Potency,[5],inactive
same,Potency,[4],inactive
CCOC(=O)c1ccc(NC(=O)c2nc(SCc3ccc(F)cc3)ncc2Cl)cc1,Potency,[1],inactive
same,Potency,[5],inactive
same,Potency,[4],inactive
O=C(COC(=O)c1cccc(NC(=O)c2ccc(Br)cc2)c1)c1ccc(Cl)cc1,Potency,[1],inactive
same,Potency,[4],inactive
O=C(Nc1ccc(C(=O)OCc2cc(=O)n3nc(C4CC4)sc3n2)cc1)c1ccccc1,Potency,[1],inactive
same,Potency,[4],inactive
O=C(Nc1ccccc1C(=O)OCc1cc(=O)n2c3c(sc2n1)CCCC3)c1cccc(Cl)c1,Potency,[1],inactive
same,Potency,[4],inactive
O=C(Nc1ccccc1C(=O)OCc1cc(=O)n2nc(C3CC3)sc2n1)c1cccc(Cl)c1,Potency,[1],inactive
same,Potency,[4],inactive
Cc1ccc(-c2cc(C(F)(F)F)c(C#N)c(SCC(=O)O)n2)cc1,Potency,[1],44.7 µM (active)
same,Potency,[5],44.7 µM (active)
same,Potency,[2],141 µM (active)
same,Potency,[3],126 µM (active)
CN(C)c1cc(CNCC(C)(C)C)c(O)c2c1C[C@H]1C[C@H]3[C@H](N(C)C)C(=O)C(C(N)=O)=C(O)[C@@]3(O)C(=O)C1=C2O,Potency,[10],inactive
same,Potency,[5],inactive
same,Potency,[2],178 µM (active)
same,Potency,[3],158 µM (active)
CC(O)/C=C/C1(O)C(C)(C)CC(O)CC1(C)O (stereo not drawn),Potency,[11],inactive
same,Potency,[12],inactive
same,Potency,[13],inactive
same,outcome,[14],inactive
same,outcome,[15],inactive
same,Potency,[16],inactive
O=C(O)CC1OCc2c(O)cccc21 (stereo not drawn),Potency,[11],inactive
same,Potency,[12],inactive
same,Potency,[13],inactive
same,Potency,[17],inactive
same,outcome,[15],inactive
same,Potency,[16],inactive
CC1C(=O)C23CCC1C[C@]21O[C@@H]2C(C)(C)C=CC(=O)[C@@]23COC1=O (stereo partly drawn),Potency,[11],inactive
same,Potency,[18],inactive
same,outcome,[15],inactive
same,Potency,[16],inactive
CC(C)CN1CC(CNC(=O)c2ccc(Oc3ccccc3)cc2)Oc2ccnc(-c3ccc(OCC(=O)O)cc3)c2C1=O (stereo not drawn),Potency,[10],inactive
same,Potency,[3],28.2 µM (active)
